This passage reports inhibition results from PubChem BioAssay AID623870 (Broad Institute, 2012).

About 2,600 (0.67%) of roughly 390,000 compounds were called active. This is one part of a sample in which actives are shown more often than they occur. A number with no mark means an inactive call.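 The calls were made as follows: active = mean inhibition of replicates at least 50% and at least half of replicates each reaching 50%; inconclusive = half or more replicates reach 50% but mean below 50%; inactive = the rest.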

The assay deals with Transforming acidic coiled-coil-containing protein 3 (Homo sapiens) (UniProt Q9Y6A5). The assay is described as follows: disruptors of ARNT/TACC3 protein interaction, primary screen, biochemical, AlphaScreen, single concentration (AID 623870).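 Also: 0% = complete ARNT plus TACC3 wells and 100% = ARNT alone without TACC3.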 Particulars: AlphaScreen His-ARNT PAS-B/GST-TACC3 binding, luminescence; at 9.99 µM; stronger effect = higher value; TACC3 fragment carries E629A point mutation. Background: Alpha assays give light when donor and acceptor beads are brought close together.
The term inhibition denotes the change of the read-out against control, counted positive when it falls. Take `COc1cccc(N(CC(=O)N2CCc3ccccc3C2)S(C)(=O)=O)c1`: the inhibition is 1.07%. Turning to `O=C(C[C@H]1CC[C@@H](NC(=O)Cc2cccnc2)[C@H](CO)O1)Nc1ccc(-c2ccccc2)cc1`, the inhibition is -7.46%. For the compound `CCCN(C)C[C@@H]1Oc2cc(C#CCc3ccccc3)ccc2S(=O)(=O)N([C@H](C)CO)C[C@@H]1C`, the inhibition was 1.97%.

For `CNC(=O)C(=O)N/N=C/c1ccccn1`, the inhibition is 57.1% (active). In the case of `C[C@H](CO)N1C[C@H](C)[C@H](CN(C)C(=O)Nc2cccc3ccccc23)Oc2ccc(NS(C)(=O)=O)cc2C1=O` it was -5.79%; in that of `CC[C@@H](C)[C@H](NC(=O)CCc1c(C)c2cc3c4c(oc3c(C)c2oc1=O)CCCC4)C(=O)O`, -0.229%; in that of `O=C(C1CCCC1)N1[C@H](CO)[C@@H]2c3ccccc3N(S(=O)(=O)c3ccccc3)C[C@@H]21`, -1.74%. Take `Cc1ccnc(NS(=O)(=O)c2ccc(NC(=O)c3ccc(S(=O)(=O)N4CCOCC4)cc3)cc2)n1`: the inhibition is -1.47%.

For `COc1ccc(NC(=O)N(C)C[C@@H]2Oc3c(NC(=O)C4CCOCC4)cccc3C(=O)N([C@H](C)CO)C[C@@H]2C)cc1`, the inhibition was 26.5%.

Turning to `CC(NC(=O)COc1cccnc1[N+](=O)[O-])c1ccc(Cl)cc1Cl` (stereo not drawn), the inhibition was 1.05%.

Turning to `N/C(Cc1ccc([N+](=O)[O-])cc1)=N\OC(=O)COc1ccc2ccccc2c1`, the inhibition is 1.55%. With `C[C@H](CO)N1C[C@H](C)[C@H](CN(C)C(=O)NC2CCCCC2)Oc2c(NC(=O)C3CC3)cccc2C1=O`, the inhibition is -12.2%.

`CCOc1ccc(N/C(N)=N/c2nc(C)c(C)c(=O)[nH]2)cc1`: the inhibition is -20.7%.

Take `O=C(C[C@@H]1CC[C@H]2[C@@H](COC[C@H](O)CN2C(=O)Nc2ccc(Cl)cc2)O1)NCC1CC1`: the inhibition was -0.418%. For `O=C(NCCCc1ccccc1)C(=O)NCC1OCCN1S(=O)(=O)c1ccccc1` (stereo not drawn), the inhibition was 0.478%. Then `COc1cccc(C(=O)Nc2ccc3c(c2)C(=O)N(C)[C@@H]2CC[C@H](CC(=O)NCC4CC4)O[C@@H]2CO3)c1`, with -14.2%; and `O=C(NCCCn1ccnc1)c1cc(Br)c(Br)s1`, with 15.4%; and `COc1ccc(Cl)cc1NC(=O)c1cccc(N2C(=O)C3CC=CCC3C2=O)c1` (stereo not drawn), with 3.74%. As for `COc1ccc(S(=O)(=O)Nc2cccc3c2O[C@@H](CN(C)S(=O)(=O)c2ccccc2)[C@@H](C)CN([C@@H](C)CO)C3=O)cc1`, the inhibition was 1.77%.

With `COc1ccc(-c2ccc3c(c2)[C@H]2[C@H](CCN2S(=O)(=O)c2ccccc2F)[C@H](CO)N3)cc1`, the inhibition was -0.779%.

Take `C[C@H]1CN([C@@H](C)CO)C(=O)c2cc(C3=CCCC3)cnc2O[C@@H]1CN(C)C(=O)c1ccccc1`: the inhibition was -1.02%.

As to `CN(C)C(=O)C[C@@H]1CC[C@H](NC(=O)NC2CCCCC2)[C@@H](CO)O1`, the inhibition is -17%. On to `CCOc1cccc(/C=N/NC(=S)NCCN2CCOCC2)c1O`, for which the inhibition was 64.9% (active). In the case of `CC(=O)N1[C@@H](CO)[C@@H]2c3ccccc3N(S(=O)(=O)c3ccccc3)C[C@@H]21` it was 4.39%. Then `CC(=O)Nc1cccc(C(=O)OCC(=O)Nc2nnc(-c3ccccc3)o2)c1`, with 55.1% (active); and `C[C@@H]1CN([C@H](C)CO)C(=O)c2cc(NC(=O)Nc3ccccc3)ccc2O[C@@H](C)CCCCO[C@@H]1CN(C)S(=O)(=O)c1ccc(F)cc1`, with -3.52%.

Regarding `COCC#Cc1cnc2c(c1)C(=O)N([C@@H](C)CO)C[C@@H](C)[C@H](CN(C)C(=O)c1cnccn1)O2`, the inhibition was 4.05%. Turning to `C/C(Cc1ccccc1)=N\NC(=O)CNC(=O)c1ccccc1Cl`, the inhibition is 4.6%. For the compound `CCC(=O)Nc1ccc2c(c1)C(=O)N(C)[C@@H]1CC[C@@H](CC(=O)NCCN3CCCCC3)O[C@@H]1CO2`, the inhibition was -4.58%. Then `COc1c(O)cc2oc(-c3ccc(O)c(O)c3)cc(=O)c2c1O`, with 36.8% (active); and `C[C@H]1CN([C@@H](C)CO)C(=O)c2cc(NC(=O)NC3CCCCC3)ccc2O[C@@H]1CN(C)C(=O)Nc1cccc2ccccc12`, with 0.153%. In the case of `CC(C)n1cnc2c(NCc3ccccc3)cc(OCC3CCN(C)CC3)cc21` it was 28.3% (active); in that of `Cc1nn(C)cc1/C=C1\CCC/C(=C\c2cn(C)nc2C)C1=O`, 2.65%; in that of `CCCNC(=O)Nc1ccc2c(c1)C(=O)N(C)C[C@@H](OC)[C@@H](C)CN(Cc1ccccn1)[C@@H](C)CO2`, -2.12%. In the case of `CNC[C@@H]1OCCCC[C@H](C)Oc2ccc(NS(=O)(=O)c3ccc(F)cc3)cc2C(=O)N([C@@H](C)CO)C[C@@H]1C` it was -1.03%.

With `C[C@H](CO)N1C[C@H](C)[C@@H](CN(C)C)Oc2cc(C#Cc3ccccc3)ccc2S1(=O)=O`, the inhibition was 8.14%. `Cc1ccccc1NC(=O)CSc1ccc2nnc(-c3ccccn3)n2n1`: the inhibition was 48% (active). Then `C[C@@H]1CN([C@H](C)CO)C(=O)Cc2cc(NC(=O)Nc3cccc4ccccc34)ccc2O[C@@H]1CN(C)Cc1ccc(C(F)(F)F)cc1`, with 0.147%; and `C[C@@H]1CN([C@H](C)CO)C(=O)Cc2cc(NC(=O)Nc3cccc4ccccc34)ccc2O[C@@H]1CN(C)Cc1ccc(C(=O)O)cc1`, with -8.02% (active); and `COc1ccc(-c2ccc([C@@H]3[C@@H](C#N)N(C(=O)C4CCC4)[C@@H]3CO)cc2)cc1`, with -0.479%. Turning to `C#CCOCCOCCOCCNc1nc(N2CCN(C(=O)[C@H](CCCCN)n3cc([C@@H](N)C(C)CC)nn3)CC2)nc(N2CCN(C(=O)[C@H](Cc3ccc(O)cc3)n3cc([C@@H](N)C(C)CC)nn3)CC2)n1` (stereo partly drawn), the inhibition was 45.7% (active). Then `O=C(c1cccc(F)c1)N1CCN(c2ccc([N+](=O)[O-])c3cccnc23)CC1`, with -1.2%. Consider `O=C(C[C@@H]1C[C@H]2c3cc(NC(=O)C4CCOCC4)ccc3O[C@H]2[C@H](CO)O1)NCc1ccc2c(c1)OCO2`, for which the inhibition is -5.45%.
